PubChem BioAssay AID1004 (SRMLSC, 2008)
A number with no mark means an inactive call. Active and inactive are the calls of the source.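 The calls were made as follows: active = viability at 10 µM of 29.74% or lower, 3 SD below the compound median; inactive = the rest.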

Assay: viability of HCT116 lacking mutant beta-catenin – cell-based, DP diverse set, validation, pilot screen (AID 1004)
Conditions: HCT116 (mutant beta-catenin deleted) viability, CellTiter-Glo, 60 h; at 10 µM; stronger effect = lower value

Row | Compound | viability
1 | CC[C@@]1([C@@H]2O[C@@H]([C@H]3O[C@@](O)(CO)[C@H](C)C[C@@H]3C)C[C@@H]2C)CC[C@H]([C@]2(C)CC[C@]3(C[C@H](O)[C@@H](C)[C@@H]([C@@H](C)[C@@H](OC)C(C)C(=O)O)O3)O2)O1 (stereo not given in full) | 93%
2 | CC1(C)OC2CC(=O)OCC23C1CC(=O)C1(C)C3CC[C@@]2(C)[C@H](c3ccoc3)OC(=O)C3OC312 (stereo not given in full) | 93%
3 | COc1ccc(/C=C/c2cc(OC)cc(=O)o2)cc1 | 103%
4 | CC(C)C[C@@H](NC(=O)[C@@H](O)[C@H](N)Cc1ccccc1)C(=O)O | 92.8%
5 | COc1ccc2nc(S(=O)Cc3ncc(C)c(OC)c3C)[nH]c2c1 (stereo not given) | 96.8%
6 | CC1COC2=C1C(=O)C(=O)c1c2ccc2c1CCCC2(C)C (stereo not given) | 32.2%
7 | O=c1c(-c2ccc(O)cc2)coc2cc(O)ccc12 | 91%
8 | Cc1ccc(Cl)c(Nc2ccccc2C(=O)O)c1Cl | 98.9%
9 | O=c1[nH]cc(F)c(=O)[nH]1 | 58.1%
10 | CCOC(=O)c1ncn2c1CN(C)C(=O)c1cc(F)ccc1-2 | 99.8%
11 | CC[N+](CC)(CC)CC(=O)Nc1c(C)cccc1C | 101%
12 | CNCCC(Oc1ccc(C(F)(F)F)cc1)c1ccccc1 (stereo not given) | 94.1%
13 | CCCCCCCCCCCCCCCC(=O)OCC(O)C1OC(=O)C(O)=C1O (stereo not given) | 100%
14 | CCOC(=O)c1c(N)sc(C)c1-c1ccccc1 | 108%
15 | O=C(c1ccc(OCCN2CCCCC2)cc1)c1c(-c2ccc(O)cc2)sc2cc(O)ccc12 | 86.1%
16 | COc1ccc(CCN2CCC(Nc3nc4ccccc4n3Cc3ccc(F)cc3)CC2)cc1 | 44.6%
17 | CN(C)c1ccc(/C=C2\C(=O)Nc3ccccc32)cc1 | 80.2%
18 | CCC[C@@H]1C[C@@H](C(=O)NC(C(C)Cl)[C@H]2O[C@H](SC)[C@H](O)[C@@H](O)[C@H]2O)N(C)C1 (stereo not given in full) | 95.6%
19 | COc1ccc(CCN(C)CCCN2CCc3cc(OC)c(OC)cc3CC2=O)cc1OC | 102%
20 | CCC(C)C(O)C(C)C(=O)C(C)/C=C(\C)CC(C)C1OC(=O)C1CC (stereo not given) | 107%
21 | Cc1cc(CC(=O)O)n(C)c1C(=O)c1ccc(Cl)cc1 | 98.7%
22 | COc1cccc2c1C(=O)c1c(O)c3c(c(O)c1C2=O)C[C@@](O)(C(=O)CO)C[C@@H]3OC1C[C@@H](N)[C@H](O)[C@H](C)O1 (stereo not given in full) | 27.4% (active)
23 | [O][C@H]1[C@@H](O)[C@@H](CO)O[C@@H](O[C@@H]2[C@@H]3OC[C@H]2O[C@H](O[C@@H]2[C@@H](O)[C@H](C[C@@H]4[C@@H]5OC[C@H]4O[CH][C@@H]5O)O[C@H](CO)[C@@H]2OS(=O)(=O)O)[C@@H]3OS(=O)(=O)O)[C@@H]1O | 96.4%
24 | COC(=O)C1=C(C)NC(C)=C(C(=O)OCCNCc2ccccc2)C1c1cccc([N+](=O)[O-])c1 (stereo not given) | 79.3%
25 | CCn1cc(C(=O)O)c(=O)c2ccc(C)nc21 | 94.8%
26 | C[C@H](CCC(=O)O)[C@H]1CC[C@H]2[C@@H]3CC[C@@H]4C[C@H](O)CC[C@]4(C)[C@H]3CC[C@]12C | 102%
27 | c1ccc2nc3ccccc3cc2c1 | 100%
28 | NS(=O)(=O)c1cc(C(=O)O)c(NCc2ccco2)cc1Cl | 96.3%
29 | CC(=O)[C@H]1[C@H](C#N)CC2C3CC=C4C[C@@H](O)CCC4(C)C3CCC21C (stereo not given in full) | 98.1%
30 | Cn1c(=O)c2[nH]cnc2n(C)c1=O | 100%
